Shown are actives, neighbours in structure and some others; about 6.7% of the full set was active somewhere.
C diff HTS: C. difficile growth inhibition. 0.25% of 86,000 active. growth activity, negative = inhibition, % at 16 µg/mL (by protocol). Clostridium difficile clinical isolate growth, OD600, 24 h; active compounds read low;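 active means mean growth activity at or below -80% and every replicate also at or below -80%; inconclusive means mean at or below -80% but some replicate above -80%; inactive means mean growth activity above -80%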
Pf Dd2 inh: inhibitors of Plasmodium falciparum Dd2 growth; P. falciparum Dd2 growth, SYBR Green, 72 h; active compounds read low; activity change, % at 10 µM; 2.3% of 94,000 active; AID 1159554; in the data active means activity change below about -80%; inconclusive means no clear call, values can overlap the other calls
T cruzi growth-1: T. cruzi proliferation inhibition; 5.9% of 77,000 active; T. cruzi beta-gal in NIH3T3, GalScreen luminescence, 90 h; inhibition, % at 8.34 µM;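 active means mean inhibition above about 93%, with at least 55% of replicates each passing it, limit read from the data, passing the limit was not always enough; inconclusive means only one of those two conditions holds; inactive means neither condition holds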
T cruzi growth-2: inhibitors of T. cruzi proliferation. shares compounds with T cruzi growth-1. T. cruzi beta-gal in NIH3T3, GalScreen luminescence, 90 h. 72% of 5,600 active. inhibition, % at 8.35 µM;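 active means mean replicate inhibition above about 95% and at least 55% of replicates individually reaching it, limit read from the data; inconclusive means only one of the two criteria is met; inactive means neither criterion is met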
T cruzi growth-3: inhibitors of T. cruzi proliferation; AID 651740; 21% of 5,600 active; shares compounds with T cruzi growth-1; inhibition, % at 2.09 µM; T. cruzi beta-gal in NIH3T3, GalScreen luminescence, 90 h;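 active means mean inhibition above about 95%, with at least 55% of replicates also reaching it, limit read from the data; inconclusive means meets just one of the two conditions; inactive means meets neither condition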
NIH3T3 tox: kills mouse NIH/3T3 fibroblasts. shares compounds with T cruzi growth-1. NIH/3T3 viability, CellTiter-Glo ATP luminescence, 90 h. cytotoxicity (signal decrease), % at 8.35 µM. 14% of 5,600 active;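 active means mean signal decrease across replicates above about 35% based on untreated-well scatter, with enough replicates individually passing, limit read from the data; inconclusive means no rule stated though some were filed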
3T3 cytotox 2: NIH/3T3 (mouse) viability loss | shares compounds with T cruzi growth-1 | NIH/3T3 viability, CellTiter-Glo ATP luminescence, 90 h | inhibition, % at 24.9 µM | 56% of 5,600 active;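 active means mean loss of cell viability signal at or above a set limit, and enough replicates individually reaching it; inconclusive means meets only the mean limit or only the replicate share; inactive means meets neither condition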
Large screens that a line does not name were inactive (follow-up assays come after a bar, where shown).

O=C(Cc1cccnc1)N[C@H]1CC[C@H](CCn2cc(-c3ccccc3F)nn2)O[C@@H]1CO	none
CCCC#Cc1ccc2c(c1)O[C@@H](CN(C)Cc1ccc3c(c1)OCO3)[C@H](C)CN([C@@H](C)CO)S2(=O)=O	T cruzi growth-1 inconclusive (no result: Pf Dd2 inh) | T cruzi growth-2 98 | T cruzi growth-3 108 | NIH3T3 tox 51 | 3T3 cytotox 2 104
COc1ccc2c3c(n(C)c2c1)[C@H](CO)N(S(C)(=O)=O)CC31CCN(C(=O)C2CC2)CC1	none (no result: T cruzi growth-1)
C[C@H]1CN([C@@H](C)CO)S(=O)(=O)c2ccc(-c3cccc(C#N)c3)cc2O[C@H]1CN(C)C(=O)Nc1cc(F)ccc1F	none (no result: T cruzi growth-1)
C/C=C/c1ccc([C@H]2[C@@H](C#N)N(c3ncc(CC)s3)[C@H]2CO)cc1	T cruzi growth-1 101.1 | T cruzi growth-2 105.8 | T cruzi growth-3 99.9 | NIH3T3 tox inactive | 3T3 cytotox 2 inactive
C[C@H]1CCCCO[C@@H](CN(C)S(=O)(=O)c2ccc(F)cc2)[C@@H](C)CN([C@@H](C)CO)C(=O)c2cc(NS(=O)(=O)c3ccc(Cl)cc3)ccc2O1	T cruzi growth-1 100 | T cruzi growth-2 104 | T cruzi growth-3 inconclusive | NIH3T3 tox inactive | 3T3 cytotox 2 inactive
C[C@@H]1CN([C@@H](C)CO)S(=O)(=O)c2ccc(-c3ccccc3)cc2O[C@H]1CN(C)C(=O)Nc1ccccc1F	none (no result: C diff HTS)
Cc1noc(C)c1S(=O)(=O)N(C)C[C@H]1OCCCC[C@@H](C)Oc2ccc(NS(=O)(=O)c3cccs3)cc2C(=O)N([C@@H](C)CO)C[C@@H]1C	none (no result: T cruzi growth-1)
COc1ccc(S(=O)(=O)Nc2ccc3c(c2)C(=O)N([C@H](C)CO)C[C@@H](C)[C@@H](CN(C)C(=O)CCC(F)(F)F)OCCCC[C@@H](C)O3)cc1	none
Cc1noc(C)c1NC(=O)N(C)C[C@@H]1Oc2ccc(NC(=O)Nc3ccc4c(c3)OCO4)cc2C(=O)N([C@@H](C)CO)C[C@H]1C	none
C[C@H](CO)N1C[C@H](C)[C@H](CN(C)Cc2ccc(-c3ccccc3)cc2)Oc2c(NC(=O)Nc3ccc4c(c3)OCO4)cccc2C1=O	none
C/C=C/c1ccc([C@@H]2[C@@H](CO)N[C@@H]2CN(C)S(=O)(=O)c2ccccc2)cc1	none
C[C@@H]1CCCCO[C@H](CN(C)C(=O)NC2CCCCC2)[C@H](C)CN([C@@H](C)CO)C(=O)c2cc(NC(=O)Nc3ccc(C(F)(F)F)cc3)ccc2O1	none
CCC(=O)Nc1ccc2c(c1)C(=O)N(C)[C@@H]1CC[C@H](CC(=O)O)O[C@@H]1CO2	none
C[C@@H]1CCCCO[C@@H](CN(C)Cc2ccc(Cl)c(Cl)c2)[C@H](C)CN([C@@H](C)CO)C(=O)c2cc(N(C)C)ccc2O1	none (no result: T cruzi growth-1)
Cc1cccc(S(=O)(=O)N2C[C@@H](O)COC[C@H]3O[C@@H](CC(=O)Nc4ccc(-c5ccccc5)cc4)CC[C@@H]32)c1	T cruzi growth-1 113 | T cruzi growth-2 100 | T cruzi growth-3 inactive | NIH3T3 tox inactive | 3T3 cytotox 2 78
CC(C)NC(=O)Nc1ccc2c(c1)C(=O)N([C@@H](C)CO)C[C@H](C)[C@H](CN(C)C(=O)Nc1ccccc1)OCCCC[C@H](C)O2	T cruzi growth-1 100 | T cruzi growth-2 inactive | T cruzi growth-3 inactive | NIH3T3 tox inactive | 3T3 cytotox 2 inactive
COc1ccc(S(=O)(=O)N(C)C[C@H]2Oc3ccc(NC(=O)CCC(F)(F)F)cc3C(=O)N([C@@H](C)CO)C[C@H]2C)cc1	none (no result: T cruzi growth-1)
CCc1csc(N2[C@H](C#N)[C@@H](c3ccc(-c4cccc(F)c4)cc3)[C@H]2CO)n1	T cruzi growth-1 100 | T cruzi growth-2 108 | T cruzi growth-3 inactive | NIH3T3 tox inactive | 3T3 cytotox 2 31
C[C@@H]1CCCCO[C@H](CN(C)S(=O)(=O)c2ccc(F)cc2)[C@H](C)CN([C@H](C)CO)C(=O)c2cc(NC(=O)Nc3ccc(F)cc3)ccc2O1	T cruzi growth-1 101 | T cruzi growth-2 96 | T cruzi growth-3 110 | NIH3T3 tox inactive | 3T3 cytotox 2 40
CCNC(=O)[C@@H]1[C@@H](CO)[C@@H]2Cn3c(ccc(-c4cccnc4)c3=O)[C@@H]2N1Cc1ccc2c(c1)OCO2	none
COc1ccc(CN(C)C[C@@H]2Oc3ccc(N(C)C)cc3CC(=O)N([C@@H](C)CO)C[C@H]2C)cc1	none (no result: T cruzi growth-1)
CC(C)CC#Cc1ccc2c(c1)O[C@H](CN(C)Cc1ccc3c(c1)OCO3)[C@H](C)CN([C@@H](C)CO)S2(=O)=O	T cruzi growth-1 96 | T cruzi growth-2 inconclusive | T cruzi growth-3 107 | NIH3T3 tox inactive | 3T3 cytotox 2 106
COc1ccc(NC(=O)N(C)C[C@H]2OCCCC[C@@H](C)Oc3ccc(NC(=O)Nc4ccc(C(F)(F)F)cc4)cc3C(=O)N([C@H](C)CO)C[C@@H]2C)cc1	T cruzi growth-1 108 | T cruzi growth-2 111 | T cruzi growth-3 106 | NIH3T3 tox inactive | 3T3 cytotox 2 26
C[C@@H]1CN([C@H](C)CO)C(=O)CCCn2cc(nn2)CO[C@H]1CN(C)Cc1cccc(C(=O)O)c1	none (no result: C diff HTS)
O=C(C[C@H]1C[C@H]2c3cc(NS(=O)(=O)c4ccc(F)cc4)ccc3O[C@H]2[C@H](CO)O1)N1CCc2ccccc2C1	T cruzi growth-1 110 | T cruzi growth-2 inactive | T cruzi growth-3 inactive | NIH3T3 tox inactive | 3T3 cytotox 2 inactive
CNC[C@H]1OCCCC[C@@H](C)Oc2ccc(NS(=O)(=O)c3ccc(OC)cc3)cc2C(=O)N([C@H](C)CO)C[C@H]1C	none
O=C([C@@H]1[C@@H](CO)[C@@H]2Cn3c(cccc3=O)[C@H]1N2Cc1ccccc1)N1CCCCC1	none (no result: Pf Dd2 inh)
C[C@H](CO)N1C[C@H](C)[C@@H](CN(C)S(=O)(=O)c2ccc(Cl)cc2)OCCCC[C@H](C)Oc2ccc(NS(=O)(=O)c3ccc(F)cc3)cc2C1=O	none
C[C@@H]1CN([C@H](C)CO)C(=O)c2c(c3ccccc3n2C)-c2ccccc2CO[C@@H]1CN(C)S(=O)(=O)c1ccccc1F	none
CC(C)CC#Cc1ccc2c(c1)O[C@H](CN(C)Cc1ccccn1)[C@H](C)CN([C@@H](C)CO)S2(=O)=O	T cruzi growth-1 126 | T cruzi growth-2 100 | T cruzi growth-3 inactive | NIH3T3 tox inactive | 3T3 cytotox 2 104
C[C@@H]1CCCCO[C@@H](CN(C)C(=O)NC2CCCCC2)[C@@H](C)CN([C@H](C)CO)C(=O)c2cc(NC(=O)Nc3ccc(C(F)(F)F)cc3)ccc2O1	none
COc1ccccc1-c1ccc2n(c1=O)C[C@H]1[C@H](CO)[C@@H](C(=O)NCCCN(C)C)N(C(C)=O)[C@@H]21	none
CCc1csc(N2[C@H](CO)[C@H](c3ccc(-c4cccc(F)c4)cc3)[C@@H]2C#N)n1	none
C[C@@H]1CCCCO[C@H](CN(C)Cc2ccc(Cl)c(Cl)c2)[C@@H](C)CN([C@H](C)CO)C(=O)c2cc(NC(=O)Nc3ccc(F)cc3)ccc2O1	T cruzi growth-1 102 (no result: C diff HTS) | T cruzi growth-2 inconclusive | T cruzi growth-3 108 | NIH3T3 tox inactive | 3T3 cytotox 2 inactive
